{"source": "PubChem BioAssay (NCATS)", "note": "Results filed as inconclusive are left out. Where a call stands in place of a potency, no number is given. Calls of active or inactive are those of the source. The call rests on the fitted dose curve; in most records, active means well fitted inhibition curve with a large enough effect; inconclusive means small, poorly fitted or top-dose-only effect; inactive means flat fitted curve, though single readings scatter. Potency means the concentration at half of the fitted maximal effect."}
{"assay": "qHTS to identify inhibitors of the type 1 interferon - major histocompatibility complex class I in skeletal muscle: primary screen against the NCATS LOPAC collection (AID 1347405);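 further: human myoblasts with HiBiT tag on endogenous HLA-B stimulated by IFN-beta; lytic HiBiT luminescence reporting HLA-B protein level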", "settings": "iHSKM muscle cells, IFN-b-induced MHC-I HiBiT luminescence, 24 h; series mostly up to 45.9 µM", "outline": "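IFN-beta-stimulated (4 ng/ml) HLA-B HiBiT knock-in myoblasts, compound-treated 24 hrs up to 46 uM final; signal via LgBiT complementation and furimazine luminescence.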"}
{"smiles": "Cc1cccc(C2CN(C)CCc3c2cc(O)c(O)c3Cl)c1", "note": "(stereo not drawn)", "Potency": "inactive"}
{"smiles": "C[C@]12C=CC(=O)C=C1CC[C@@H]1C2=CC[C@]2(C)[C@@H](C(=O)CN3CCN(c4cc(N5CCCC5)nc(N5CCCC5)n4)CC3)CC[C@@H]12", "Potency": "inactive"}
{"smiles": "CC(N)=O", "Potency": "inactive"}
{"smiles": "CC(=O)[C@H]1CCC2C3CC=C4C[C@@H](OS(=O)(=O)O)CC[C@]4(C)C3CC[C@@]21C", "note": "(stereo partly drawn)", "Potency": "inactive"}
{"smiles": "COc1cc(/C=C(\\C#N)C(=O)c2ccc(O)c(O)c2)cc(I)c1O", "Potency": "inactive"}
{"smiles": "NC1C=CC=C(C(=O)O)C1", "note": "(stereo not drawn)", "Potency": "inactive"}
{"smiles": "CCCc1c(-c2ccc(O)cc2)nn(-c2ccc(O)cc2)c1-c1ccc(O)cc1", "Potency": "inactive"}
{"smiles": "N[C@H](C(=O)O)c1cc(O)cc(O)c1", "Potency": "inactive"}
{"smiles": "O=c1[nH]c2cc(Cl)ccc2c(O)c1-c1ccc(Oc2ccccc2)cc1", "Potency": "8.91 µM (active)"}
{"smiles": "N[C@H](C(=O)O)[C@H]1C[C@@H]1C(=O)O", "Potency": "inactive"}
{"smiles": "N#C/C(=C\\c1ccc(O)c(O)c1)C(=O)NCCCNC(=O)/C(C#N)=C/c1ccc(O)c(O)c1", "Potency": "inactive"}
{"smiles": "CCCCCCN(CCCCCC)C(=O)Cc1c(-c2ccc(F)cc2)[nH]c2ccccc12", "Potency": "inactive"}
{"smiles": "COc1ccccc1N1CCN(CCN(C(=O)c2ccc(F)cc2)c2ccccn2)CC1", "Potency": "inactive"}
{"smiles": "Cn1c(=O)[nH]c2ncn(C)c2c1=O", "Potency": "inactive"}
{"smiles": "Cc1cc(Cn2cnc3c2C[C@@H](C(=O)O)N(C(=O)C(c2ccccc2)c2ccccc2)C3)ccc1N", "Potency": "inactive"}
{"smiles": "Nc1ncnc2c1ncn2C1CCCC1", "Potency": "inactive"}
{"smiles": "Nc1nc2c(cnn2CCc2ccccc2)c2nc(-c3ccco3)nn12", "Potency": "inactive"}
{"smiles": "C[N+](C)(C)CC=O", "Potency": "inactive"}
{"smiles": "Cc1nc(N=Nc2ccc(C(=O)O)cc2)c(COP(=O)(O)O)c(C=O)c1O", "Potency": "inactive"}
{"smiles": "CCCCCCCCCC(=O)NC(CN1CCOCC1)[C@H](O)c1ccccc1", "note": "(stereo partly drawn)", "Potency": "inactive"}
{"smiles": "COc1ccccc1N1CCN(CCCNc2c(C)c(=O)n(C)c(=O)n2C)CC1", "Potency": "inactive"}
{"smiles": "NCC(O)c1ccc(O)c(O)c1", "note": "(stereo not drawn)", "Potency": "inactive"}
{"smiles": "O=C(O)CCC/C=C\\C[C@@H]1[C@@H](/C=C/[C@H](O)C2Cc3ccccc3C2)[C@@H](F)C[C@@H]1O", "Potency": "inactive"}
{"smiles": "N=C(N)c1ccccc1", "Potency": "inactive"}
{"smiles": "Cc1cc2c(cc1Cl)N(C(=O)Nc1ccnc3ccccc13)CC2", "Potency": "inactive"}
{"smiles": "C=C(C)C1CC=C(C(=O)O)CC1", "note": "(stereo not drawn)", "Potency": "inactive"}
{"smiles": "c1ccc2nc(C3=NCCN3)ccc2c1", "Potency": "inactive"}
{"smiles": "COC(=O)C(N)Cc1ccc(Cl)cc1", "note": "(stereo not drawn)", "Potency": "inactive"}
{"smiles": "NOCC(=O)O", "Potency": "inactive"}
{"smiles": "NCCCCN", "Potency": "inactive"}
{"smiles": "CCCn1c(=O)c(C)cn2nc(N)nc12", "Potency": "inactive"}
{"smiles": "[Li+]", "Potency": "inactive"}
{"smiles": "C=CCn1c(=O)c2c(nc(-c3ccc(S(=O)(=O)O)cc3)n2C)n(C)c1=O", "Potency": "inactive"}
{"smiles": "CCCCCC(O)CCCC(=O)O", "note": "(stereo not drawn)", "Potency": "inactive"}
{"smiles": "COC(=O)C(C)(N)Cc1ccc(O)cc1", "note": "(stereo not drawn)", "Potency": "inactive"}
{"smiles": "Oc1cc(O)c2c(c1)O[C@H](c1ccc(O)c(O)c1)[C@@H](O)C2", "Potency": "inactive"}
{"smiles": "N#CC(C#N)=C(N)/C(C#N)=C/c1ccc(O)cc1", "Potency": "inactive"}
{"smiles": "NC(N)=NC(N)=Nc1ccccc1", "Potency": "inactive"}
